PubChem BioAssay (NCI)
Compounds without any hit were thinned out: in the full panel of roughly 79,000, 15% have a hit. No stated cut-off is given here; in the data, active means growth inhibition above about 70%; inactive means the rest.

How the values were obtained:
[1] = NCI Yeast Anticancer Drug Screen. Data for the rad50 strain (AID 155);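 further: 0% = growth of vehicle-only cultures of the same strain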; conditions: S. cerevisiae rad50 strain growth inhibition; at 50.0 µM; hits give high values
Procedure, shortened: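 Inhibition values express reduced yeast growth in compound-treated cultures relative to vehicle-treated controls.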

[2] = NCI Yeast Anticancer Drug Screen. Data for the mec2-1 strain (AID 157); conditions: S. cerevisiae mec2-1 strain, at 50.0 µM, hits give high values
Procedure, shortened: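 Each compound was tested on mec2-1 yeast, a strain altered in DNA damage repair or cell cycle control. Growth inhibition is reported relative to vehicle.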

[3] = NCI Yeast Anticancer Drug Screen. Data for the sgs1 mgt1 strain (AID 161);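 further: 0% = growth of cultures given vehicle only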; conditions: S. cerevisiae sgs1 mgt1 strain, at 50.0 µM, hits give high values
Procedure, shortened: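 Inhibition of yeast growth, normalised to vehicle-treated controls, is reported for a strain bearing genetic alterations in DNA damage repair.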

[4] = NCI Yeast Anticancer Drug Screen. Data for the cln2 rad14 strain (AID 165);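 further: 0% = growth equal to vehicle treated cultures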; conditions: S. cerevisiae cln2 rad14 strain, at 50.0 µM, hits give high values
Procedure, shortened: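 Test compounds were added to cln2 rad14 yeast cultures; inhibition of growth was then determined by comparison with vehicle treatment.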

[5] = NCI Yeast Anticancer Drug Screen. Data for the bub3 strain (AID 167); conditions: S. cerevisiae bub3 mutant strain, at 50.0 µM, hits give high values
Procedure, shortened: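 Steps: expose the mutant yeast strain to compound; grow alongside vehicle-treated cultures; measure growth; express inhibition against the vehicle cultures.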

[6] = NCI Yeast Anticancer Drug Screen. Data for the mlh1 rad18 strain (AID 175); conditions: S. cerevisiae mlh1 rad18 strain growth inhibition; at 50.0 µM; hits give high values
Procedure, shortened: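 Inhibition values reflect reduced growth of mutant yeast versus vehicle-treated controls following compound exposure; the mutations affect DNA damage repair.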

Measured: growth inhibition

Cc1cc(N=Nc2ccc(O)c3ncccc23)c2ccccc2n1
inactive: [1] 9.5% | [2] 6.85% | [3] 22.8% | [4] -4.9% | [5] 18% | [6] 19.1%

CC(C)OC(=O)Nc1ccc(F)c(F)c1
inactive: [1] 24.9% | [2] -16.8% | [3] 2.6% | [4] -2.8% | [5] 6.85% | [6] 20.1%

CN1CC2(C)OC3(CC2(C)N1C)N(C)N(C)CC3(C)O (stereo not drawn)
inactive: [1] -12.2% | [2] -1.9% | [3] -12.8% | [4] 40% | [5] 11.8% | [6] -8.95%

CC12CCC(C(=O)n3c1nc1ccccc13)C(C)(C)O2 (stereo not drawn)
inactive: [1] 8.15% | [2] -6.85% | [3] -7.45% | [4] 4% | [5] 4.25% | [6] -12.3%

CC(=O)Nc1cc(Cl)c(Oc2ccccc2)cc1[N+](=O)[O-]
inactive: [1] 19.2% | [2] 27.9% | [3] 27.7% | [4] 33% | [5] 52% | [6] 14.6%

CCCCCCCC(=O)NC(O)C(Cl)(Cl)C(C)Cl (stereo not drawn)
inactive: [1] 31.1% | [2] -6.35% | [3] 3.35% | [4] -21.4% | [5] -1.55% | [6] 9.35%

CCOC(=O)c1[nH]c2nc(N)ncc2c(=O)c1C
inactive: [1] -0.15% | [2] -0.95% | [3] -0.15% | [4] 43.6% | [5] 12.8% | [6] 11.7%

CC1CCc2c(O)ccc(O)c21 (stereo not drawn)
inactive: [1] 5.7% | [2] 5.4% | [3] 2.5% | [4] -15.2% | [5] -5% | [6] 8.1%

O=C(O)C(c1ccccc1)C(O)C1CCCCC1 (stereo not drawn)
inactive: [1] 0.8% | [2] -1.75% | [3] -1.15% | [4] -13.1% | [5] -8.1% | [6] 4.5%

CCOc1nc(=O)n(CC(=O)c2ccc(Cl)s2)cc1F
inactive: [1] 4.55% | [2] 17.4% | [3] -0.8% | [4] -7.8% | [5] 21.6% | [6] 19.6%

Cc1cc(C)nc(N)c1
inactive: [1] 3.75% | [2] -11.8% | [3] -0.4% | [4] -21.8% | [5] -3.25% | [6] 3.05%

Cn1c2ccc(Br)cc2c2cc(Br)cc([N+](=O)[O-])c21
inactive: [1] 6.55% | [2] 5.05% | [3] 14.9% | [4] -4.95% | [5] -2.05% | [6] 15.3%

CC(C)=CCC/C(C)=C/CC/C(C)=C/C1CCC(=O)C1(C)C (stereo not drawn)
inactive: [1] 5% | [2] -38.4% | [3] -43.2% | [4] -16.6% | [5] -33.3% | [6] -8.35%

COc1ccccc1C(=O)N/N=C/c1ccncc1
inactive: [1] -2.85% | [2] 24.5% | [3] 5.7% | [4] -5.7% | [5] 20.2% | [6] 9.8%

C/C=N\N1C(=O)c2ccccc2C1=O
inactive: [1] 11.5% | [2] 13.7% | [3] 13.8% | [4] 9.1% | [5] 19.4% | [6] 14.8%

CCN(CC)C(=O)C1Cc2ccccc2N(C)C1 (stereo not drawn)
inactive: [1] -16.6% | [2] -8.5% | [3] -10.4% | [4] -41.5% | [5] 3.05% | [6] -2.85%

C/C(=N/O)C1CC(C)([N+](=O)[O-])CCC1(C)O (stereo not drawn)
inactive: [1] -8.15% | [2] -13.6% | [3] -19.2% | [4] -8.5% | [5] 5.45% | [6] 5.65%

O=S1(=O)c2ccc(cc2)N=CC=Nc2ccc1cc2
inactive: [1] 5.25% | [2] -11.7% | [3] 10% | [4] -2.4% | [5] 14.3% | [6] 12.1%

Cc1occc1C(=S)Nc1ccc(Cl)c(C(=O)OC2CCCC2)c1
inactive: [1] 40.1% | [2] 21.2% | [3] 35% | [4] 60.5% | [5] 46.4% | [6] 29.6%

Cc1cc(Cl)c(Cl)cc1Cl
inactive: [1] 13% | [2] 5.7% | [3] -6.5% | [4] -4% | [5] -6.35% | [6] 2.3%

CCN(C)C(=O)NC(C)=O
inactive: [1] 2.65% | [2] 11.1% | [3] -17.9% | [4] -14% | [5] 2.5% | [6] 15%

COc1ccc(Cl)cc1/C=C\C=N\OCC(=O)O
inactive: [1] 5.2% | [2] 1.85% | [3] 1.05% | [4] -43.6% | [5] -5.85% | [6] 7.25%

CS(=O)(=O)CCCCCCCCCCS(C)(=O)=O
inactive: [1] 9.45% | [2] 2.45% | [3] -4.35% | [4] -23.7% | [5] 5% | [6] 4.5%

CC(=O)Oc1nnc(OC(C)=O)c2cc(N)ccc12
inactive: [1] -13.3% | [2] -18.3% | [3] 4.45% | [4] -1.2% | [5] 9.9% | [6] 0.75%

CCC(=O)Oc1ccccc1OC(=O)CC
inactive: [1] 35.9% | [2] 18.3% | [3] 21% | [4] 11.6% | [5] 1.9% | [6] 45.2%

O=C(O)C(Cl)C(Cl)c1ccc(Cl)cc1 (stereo not drawn)
inactive: [1] -2.6% | [2] 7.15% | [3] 6.15% | [4] -57.3% | [5] 11.9% | [6] 6.6%

COC(=O)c1ccccc1-c1ccccc1[N+](=O)[O-]
inactive: [1] 3.15% | [2] -1.75% | [3] 2.5% | [4] 2.6% | [5] -7.35% | [6] -3%

CC(C)(c1ccc(O)c(Cl)c1)c1cc(Cl)c(O)c(S(=O)(=O)O)c1
inactive: [1] 10.8% | [2] 4.8% | [3] 27.2% | [4] 22.3% | [5] 1.15% | [6] -11.2%

CC(=O)OCC1OC(Nc2[nH]c(=O)n(C)c(=O)c2C=O)C(OC(C)=O)C(OC(C)=O)C1OC(C)=O (stereo not drawn)
inactive: [1] 2.5% | [2] 9.4% | [3] 6.7% | [4] 9.15% | [5] -0.4% | [6] 3.95%

COC(=O)C1CCCCC1C(=O)OC (stereo not drawn)
inactive: [1] -11.1% | [2] -14% | [3] 0.85% | [4] -16.6% | [5] -5.3% | [6] 6%

O=c1nc2n(cc1F)C1OC(CCl)C(O)C1O2 (stereo not drawn)
inactive: [1] 8.55% | [2] -8% | [3] 15.7% | [4] 1.05% | [5] 6.9% | [6] 2.2%

Cc1nc2cccc([N+](=O)[O-])c2s1
inactive: [1] 15.2% | [2] 1.7% | [3] 28.4% | [4] 11.7% | [5] 17.4% | [6] 20.4%

N#C/C(N)=C(\C#N)NC=NCCO
inactive: [1] 5.35% | [2] 7.75% | [3] 13.2% | [4] 18% | [5] 10.6% | [6] -37.8%

Nc1nc(SCC(=O)c2ccc(Br)cc2)c2[nH]cnc2n1
inactive: [1] 23.2% | [2] 3.35% | [3] -10.9% | [4] 10.1% | [5] 23.1% | [6] 26.9%

CN(C)c1ccc(/C=N\NC(=S)NCCCN2CCN(CCCNC(=S)N/N=C/c3ccc(N(C)C)cc3)CC2)cc1
inactive: [1] 36.1% | [2] 9.4% | [3] 5.45% | [4] 17.6% | [5] 1.5% | [6] 27.2%

O=c1cnc(=O)[nH][nH]1
inactive: [1] -12.4% | [2] -17.2% | [3] -7% | [4] -18.1% | [5] 5.7% | [6] -5.4%

C=CCOC(=O)NC(CCC(=O)O)C(=O)O (stereo not drawn)
inactive: [1] 21.1% | [2] -0.35% | [3] 19.3% | [4] 11% | [5] 3.4% | [6] 21%

CCCC(O)c1ccccc1Cl (stereo not drawn)
inactive: [1] 21.8% | [2] 18.9% | [3] 24.9% | [4] 16% | [5] -28.4% | [6] 5.3%
